Laboratory results taken from PubChem BioAssay (NCI).
Where “and” joins values, the source holds several entries; their conditions need not be identical. Equal entries are not always repeated. Compounds without any hit were thinned out: in the full panel of roughly 79,000, 15% have a hit. Where a structure was tested more than once in an assay, its records may differ in their call. Calls of active or inactive are those of the source. Rule as the data show it: active = growth inhibition above about 70%; inactive = the rest.

Columns and labels:
[1] = NCI Yeast Anticancer Drug Screen. Data for the rad50 strain (AID 155);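 also: 0% = growth of vehicle-only cultures of the same strain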; details: S. cerevisiae rad50 strain growth inhibition; at 50.0 µM; stronger effect = higher value
How it was run: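 Genetically altered yeast (DNA repair pathway); compound treatment; growth inhibition vs vehicle ctrl.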

[2] = NCI Yeast Anticancer Drug Screen. Data for the mec2-1 strain (AID 157); details: S. cerevisiae mec2-1 strain, at 50.0 µM, stronger effect = higher value
How it was run: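 Test agents were screened against the mec2-1 yeast strain, with defined DNA repair or cell cycle alteration. Growth was scored as inhibition against vehicle-only controls.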

[3] = NCI Yeast Anticancer Drug Screen. Data for the sgs1 mgt1 strain (AID 161);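 also: 0% = growth of cultures given vehicle only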; details: S. cerevisiae sgs1 mgt1 strain, at 50.0 µM, stronger effect = higher value
How it was run: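 Test agents were incubated with a DNA-repair-mutant yeast strain. Growth was then read and compared against vehicle-treated controls.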

[4] = NCI Yeast Anticancer Drug Screen. Data for the cln2 rad14 strain (AID 165);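 also: 0% = growth equal to vehicle treated cultures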; details: S. cerevisiae cln2 rad14 strain, at 50.0 µM, stronger effect = higher value
How it was run: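 Growth of compound-exposed yeast (cln2 rad14 genotype) measured and expressed as inhibition relative to vehicle.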

[5] = NCI Yeast Anticancer Drug Screen. Data for the bub3 strain (AID 167); details: S. cerevisiae bub3 mutant strain, at 50.0 µM, stronger effect = higher value
How it was run: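 Yeast carrying a defined mutation is treated with each compound, and growth is compared with that of vehicle-exposed cells to give inhibition.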

[6] = NCI Yeast Anticancer Drug Screen. Data for the mlh1 rad18 strain (AID 175); details: S. cerevisiae mlh1 rad18 strain growth inhibition; at 50.0 µM; stronger effect = higher value
How it was run: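 In this whole-cell yeast screen, a strain with altered DNA damage repair is challenged with compound, and its growth is measured against matched vehicle-treated controls.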

Row | Compound | growth inhibition [1] | growth inhibition [2] | growth inhibition [3] | growth inhibition [4] | growth inhibition [5] | growth inhibition [6]
1 | c1ccc(CSSCc2ccccc2)cc1 | 9.45% (inactive) and -1.4% (inactive) | -0.35% (inactive) and -3.15% (inactive) | 3% (inactive) and 1.85% (inactive) | -5.5% (inactive) and -8.2% (inactive) | 4.9% (inactive) and -9.9% (inactive) | 15.3% (inactive) and -14.1% (inactive)
2 | CCCc1ccc(OC2OC(COC(C)=O)C(OC(C)=O)C(OC(C)=O)C2OC(C)=O)cc1 (stereo unspecified) | -7% (inactive) and -12.6% (inactive) | -9.65% (inactive) and 2.4% (inactive) | -13.5% (inactive) and 9.65% (inactive) | -5.25% (inactive) and 3.95% (inactive) | -37% (inactive) and 5.1% (inactive) | -8.05% (inactive) and 4.1% (inactive)
3 | c1ccc(C(c2ccccc2)N2CCCC2)cc1 | -4.05% (inactive) and 7.15% (inactive) | -14.7% (inactive) and 10.8% (inactive) | -5.7% (inactive) and 4.6% (inactive) | 41.1% (inactive) and -0.2% (inactive) | 2.25% (inactive) and 3.7% (inactive) | 25.9% (inactive) and -7% (inactive)
4 | COc1ccc2c(c1OC)C(=O)N1C2=Cc2c(cc3c(c2OC)OCO3)CC1N(C)C (stereo unspecified) | 16.7% (inactive) and 30.1% (inactive) | -26.1% (inactive) and 33.8% (inactive) | 39.9% (inactive) and 57.1% (inactive) | 12.3% (inactive) and 13% (inactive) | -11.8% (inactive) and 17.6% (inactive) | 12.7% (inactive) and 41.2% (inactive)
5 | Cc1ccc(C(O)(C(F)(F)F)C(O)(c2ccc(C)cc2)C(F)(F)F)cc1 (stereo unspecified) | 36.8% (inactive) and 99.2% (active) | 1.9% (inactive) and 99.5% (active) | -12.8% (inactive) and 99.3% (active) | -10.2% (inactive) and 99.4% (active) | -8.85% (inactive) and 99.3% (active) | -5.75% (inactive) and 99% (active)
6 | O=[N+]([O-])c1ccc(S(=O)(=O)Cl)cc1 | 53.2% (inactive) and 20.5% (inactive) | -3.75% (inactive) and 6.75% (inactive) | 30.9% (inactive) and 44.5% (inactive) | 35.8% (inactive) and 23.1% (inactive) | 28.1% (inactive) and 6.15% (inactive) | 52% (inactive) and 52.5% (inactive)
7 | O=C(CC(=O)c1cccnc1)NC(=O)c1ccccc1 | -1.05% (inactive) and -34.5% (inactive) | -2.5% (inactive) and -22.1% (inactive) | -1.35% (inactive) and -4.05% (inactive) | 7.85% (inactive) and 12.1% (inactive) | 3.9% (inactive) and 7.6% (inactive) | -6% (inactive) and -1.95% (inactive)
8 | O=C(O)CC(c1ccccc1)c1ccccc1 | -47.2% (inactive) and 9.6% (inactive) | -39% (inactive) and -5.4% (inactive) | -2.95% (inactive) and 2.15% (inactive) | 3.35% (inactive) and -3.55% (inactive) | -30.6% (inactive) and -21.7% (inactive) | -28.1% (inactive) and -0.95% (inactive)
9 | CCC(C(=O)O)C(=O)O.[NH-]CC[NH-].[Pt+2] | -23.6% (inactive) and -13.2% (inactive) | -8% (inactive) and -3.95% (inactive) | -8.05% (inactive) and -16.4% (inactive) | -29.4% (inactive) and -13.5% (inactive) | 1.3% (inactive) and 2% (inactive) | -10.8% (inactive) and -24% (inactive)
10 | C1CCC(N2CN(C3CCCCC3)C2)CC1 | 7.7% (inactive) and 0.05% (inactive) | -11.9% (inactive) and 0.5% (inactive) | -17.1% (inactive) and -8.8% (inactive) | -14.5% (inactive) and 10.3% (inactive) | -8.85% (inactive) and -19.4% (inactive) | -31.8% (inactive) and 18% (inactive)
11 | CC(=O)CCC1CC(=O)OC1(C)C (stereo unspecified) | -37.6% (inactive) and 0.75% (inactive) | -30% (inactive) and -11.2% (inactive) | -14.3% (inactive) and -15.4% (inactive) | 7.85% (inactive) and -5.75% (inactive) | -26.2% (inactive) and -5.35% (inactive) | -26.2% (inactive) and 23.8% (inactive)
12 | O=C(O)c1cc(N=C=S)ccc1-c1c2ccc(=O)cc-2oc2cc(O)ccc12 | 6.3% (inactive) and 32.9% (inactive) | 3.7% (inactive) and 31.5% (inactive) | -4.85% (inactive) and 15.3% (inactive) | 6% (inactive) and 16.6% (inactive) | -9.75% (inactive) and -4.1% (inactive) | 4.95% (inactive) and 45.9% (inactive)
13 | COc1cc(C=O)ccc1O | 0.2% (inactive) and 12.1% (inactive) | -0.35% (inactive) and 2.65% (inactive) | -5.95% (inactive) and 15.9% (inactive) | 4.45% (inactive) and 6.3% (inactive) | -1.9% (inactive) and 13.4% (inactive) | 7.75% (inactive) and 14.2% (inactive)
14 | O=C1CC(=P(c2ccccc2)(c2ccccc2)c2ccccc2)C(=O)N1c1ccccc1 | -24.2% (inactive) and 22.2% (inactive) | -15.6% (inactive) and -12% (inactive) | -7.95% (inactive) and 42.8% (inactive) | 5.05% (inactive) and 33.2% (inactive) | -9.45% (inactive) and 10.2% (inactive) | -12.8% (inactive) and 21.6% (inactive)
15 | COC(=O)CCC1C(C)(C(C)=O)CCC2C1(C)CCC1(C)C3CC(C)(C)CCC3(C)CCC21C (stereo unspecified) | 1.65% (inactive) and 1.05% (inactive) | 1.05% (inactive) and -5.35% (inactive) | -11.8% (inactive) and -15.2% (inactive) | -7.8% (inactive) and -3.65% (inactive) | -3.9% (inactive) and -2.15% (inactive) | 13.8% (inactive) and 4.4% (inactive)
16 | Cc1cc(N(C)C)nc(N(C)C)n1 | -4.75% (inactive) and -1.7% (inactive) | -4.7% (inactive) and -14.8% (inactive) | -1.5% (inactive) and -5.25% (inactive) | -0.9% (inactive) and -33.3% (inactive) | 10.9% (inactive) and -7.15% (inactive) | 8.25% (inactive) and -10.1% (inactive)
17 | CCc1cc(-c2ccc(OC)cc2)c(C#N)c(=S)n1C1OC(COC(C)=O)C(OC(C)=O)C(OC(C)=O)C1OC(C)=O (stereo unspecified) | 40% (inactive) and 5.75% (inactive) | 1.35% (inactive) and -4.9% (inactive) | -10.4% (inactive) and -18.7% (inactive) | -20.9% (inactive) and -29.4% (inactive) | -0.9% (inactive) and 1.85% (inactive) | 11.2% (inactive) and 7.05% (inactive)
18 | Clc1ccc(/C=N/N=C/c2ccc(Cl)cc2)cc1 | -52.5% (inactive) and -17.1% (inactive) | -28.9% (inactive) and -16% (inactive) | -42.2% (inactive) and -19.6% (inactive) | -23% (inactive) and -20.1% (inactive) | -33.3% (inactive) and 6.3% (inactive) | -33.5% (inactive) and -18.1% (inactive)
19 | O=c1[nH][nH]c(=O)c2ccccc12 | 7.4% (inactive) and 8.6% (inactive) | -24.6% (inactive) and -7.45% (inactive) | -23.8% (inactive) and -6.7% (inactive) | -1.3% (inactive) and -12.8% (inactive) | -10.3% (inactive) and -0.95% (inactive) | 2.75% (inactive) and 25.1% (inactive)
20 | CC(COC(=O)c1ccccc1)NC1CCCCC1 (stereo unspecified) | 12.3% (inactive) and 21.9% (inactive) | 1.05% (inactive) and -0.85% (inactive) | 13.7% (inactive) and 10.7% (inactive) | -27.6% (inactive) and -0.55% (inactive) | -10.3% (inactive) and 0.7% (inactive) | 10.4% (inactive) and -0.2% (inactive)
21 | O=C1OCC/C1=C\c1ccco1 | 9.55% (inactive) and -9.2% (inactive) | 2.2% (inactive) and 3.9% (inactive) | 6.15% (inactive) and 9.15% (inactive) | -19.1% (inactive) and 10.9% (inactive) | -6.75% (inactive) and 17.9% (inactive) | 10.3% (inactive) and -6.35% (inactive)
